Where “and” joins values, the source holds several entries; their conditions need not be identical. Equal values may be shown once. Out of some 5,500 compounds screened, about 2,000 (36%) were called active. About 18% were inconclusive and are not listed. Cut-off read from the data, not from the text of the source: active = normalized growth mostly below about 0.91 (no sharp cut-off); inconclusive = no clear call, values can overlap the other calls; inactive = mostly above about 0.92. The list shows a part of the results.
Experiment: chemical genetic growth profiling, strain panel (AID 1159580);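 note: tested at 20 µM; growth read once vehicle control cultures reached saturation at 30 °C; 1 = growth at the plate median or of vehicle wells; lower values mean less growth of the strain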
Conditions: growth OD

Measured: normalized growth

COCCOC(=O)C1=C(C)NC(C)=C(C(=O)OC(C)C)C1c1cccc([N+](=O)[O-])c1 (stereo unspecified)
inactive: S. cerevisiae deletion strains, locus YJR075W, strain HOC1, hits give low values 1.01 | S. cerevisiae deletion strains, locus YKL009W, strain mrt4, hits give low values 0.967 | S. cerevisiae deletion strains, locus YKL068W, hits give low values 1 | S. cerevisiae deletion strains, locus YKL085W, strain MDH1 (second series), hits give low values 0.986 | S. cerevisiae deletion strains, locus YKL085W, strain MDH1, hits give low values 0.986 | S. cerevisiae deletion strains, locus YKL160W, strain elf1, hits give low values 1.02 | S. cerevisiae deletion strains, locus YKL190W, strain CNB1, hits give low values 0.997 | S. cerevisiae deletion strains, locus YKR001C, strain vps1, hits give low values 1.01 | S. cerevisiae deletion strains, locus YKR026C, strain gcn3, hits give low values 1.01 | S. cerevisiae deletion strains, locus YKR091W, strain srl3, hits give low values 0.995 | S. cerevisiae deletion strains, locus YLL001W, strain dnm1, hits give low values 1.01 | S. cerevisiae deletion strains, locus YLL026W, hits give low values 1 | S. cerevisiae deletion strains, locus YLL041C, strain sdh2, hits give low values 1.01 | S. cerevisiae deletion strains, locus YLR027C, strain aat2, hits give low values 1 | S. cerevisiae deletion strains, locus YLR039C, strain RIC1, hits give low values 1.02 | S. cerevisiae deletion strains, locus YLR058C, strain SHM2, hits give low values 1 | S. cerevisiae deletion strains, locus YLR102C, strain apc9, hits give low values 1.02 | S. cerevisiae deletion strains, locus YLR113W, strain HOG1, hits give low values 0.954 | S. cerevisiae deletion strains, locus YLR221C, strain rsa3, hits give low values 1 | S. cerevisiae deletion strains, locus YLR258W, strain gsy2, hits give low values 1.01 | S. cerevisiae deletion strains, locus YLR262C, strain YPT6 (second series), hits give low values 0.988 | S. cerevisiae deletion strains, locus YLR262C, strain YPT6, hits give low values 1.05 | S. cerevisiae deletion strains, locus YLR268W, strain sec22, hits give low values 0.993 | S. cerevisiae deletion strains, locus YLR320W, strain mms22, hits give low values 0.984 | S. cerevisiae deletion strains, locus YLR330W, strain CHS5, hits give low values 1.01 | S. cerevisiae deletion strains, locus YLR342W, strain FKS1 (second series), hits give low values 1.01 | S. cerevisiae deletion strains, locus YLR342W, strain FKS1, hits give low values 1.02 | S. cerevisiae deletion strains, locus YLR357W, strain rsc2, hits give low values 1.02 | S. cerevisiae deletion strains, locus YLR370C, strain arc18, hits give low values 1 | S. cerevisiae deletion strains, locus YLR371W, strain rom2, hits give low values 1.01 | S. cerevisiae deletion strains, locus YLR384C, strain iki3, hits give low values 1.02 | S. cerevisiae deletion strains, locus YLR418C, strain cdc73, hits give low values 0.974 | S. cerevisiae deletion strains, locus YML016C, strain PPZ1, hits give low values 1 | S. cerevisiae deletion strains, locus YML032C, strain rad52, hits give low values 1.01 | S. cerevisiae deletion strains, locus YML120C, strain ndi1, hits give low values 1.03 | S. cerevisiae deletion strains, locus YML124C, strain tub3, hits give low values 1.01 | S. cerevisiae deletion strains, locus YMR058W, strain fet3, hits give low values 1.02 | S. cerevisiae deletion strains, locus YMR078C, strain ctf18, hits give low values 1.02 | S. cerevisiae deletion strains, locus YMR125W, strain sto1, hits give low values 1.06 | S. cerevisiae deletion strains, locus YMR129W, hits give low values 1.01 | S. cerevisiae deletion strains, locus YMR205C, strain PFK2, hits give low values 0.979 | S. cerevisiae deletion strains, locus YMR223W, strain ubp8, hits give low values 1.01 | S. cerevisiae deletion strains, locus YMR231W, strain pep5, hits give low values 1.01 | S. cerevisiae deletion strains, locus YMR263W, strain SAP30, hits give low values 1 and 1.01 | S. cerevisiae deletion strains, locus YMR307W, strain GAS1, hits give low values 1.02 and 1.01 | S. cerevisiae deletion strains, locus YNL067W, strain RPL9B, hits give low values 0.997 | S. cerevisiae deletion strains, locus YNL071W, strain lat1, hits give low values 0.998 | S. cerevisiae deletion strains, locus YNL128W, strain TEP1, hits give low values 1.01 | S. cerevisiae deletion strains, locus YNL153C, strain GIM3, hits give low values 1 | S. cerevisiae deletion strains, locus YNL175C, strain NOP13, hits give low values 0.962 | S. cerevisiae deletion strains, locus YNL183C, strain NPR1, hits give low values 0.93 | S. cerevisiae deletion strains, locus YNL197C, strain WHI3, hits give low values 0.99 | S. cerevisiae deletion strains, locus YNL209W, strain ssb2, hits give low values 1 | S. cerevisiae deletion strains, locus YNL224C, strain SQS1, hits give low values 1.01 | S. cerevisiae deletion strains, locus YNL233W, strain BNI4, hits give low values 1 | S. cerevisiae deletion strains, locus YNL248C, strain rpa49, hits give low values 1.03 | S. cerevisiae deletion strains, locus YNL250W, strain rad50, hits give low values 1.02 | S. cerevisiae deletion strains, locus YNL271C, strain bni1, hits give low values 1.01 | S. cerevisiae deletion strains, locus YNL298W, strain CLA4, hits give low values 1 | S. cerevisiae deletion strains, locus YNL307C, strain MCK1, hits give low values 1.01 | S. cerevisiae deletion strains, locus YNL322C, strain KRE1 (second series), hits give low values 1 | S. cerevisiae deletion strains, locus YNL322C, strain KRE1, hits give low values 1.01 | S. cerevisiae deletion strains, locus YNR049C, strain mso1, hits give low values 0.993 | S. cerevisiae deletion strains, locus YNR052C, strain pop2, hits give low values 1.01 | S. cerevisiae deletion strains, locus YOL006C, strain TOP1, hits give low values 1.01 | S. cerevisiae deletion strains, locus YOL012C, strain htz1 1.04 | S. cerevisiae deletion strains, locus YOL147C, strain pex11, hits give low values 1.01 | S. cerevisiae deletion strains, locus YOR001W, strain rrp6, hits give low values 1 | S. cerevisiae deletion strains, locus YOR061W, strain CKA2, hits give low values 0.999 | S. cerevisiae deletion strains, locus YOR069W, strain VPS5, hits give low values 1.01 | S. cerevisiae deletion strains, locus YOR070C, strain gyp1, hits give low values 1.02 | S. cerevisiae deletion strains, locus YOR080W, strain dia2, hits give low values 1.01 | S. cerevisiae deletion strains, locus YOR083W, strain WHI5 (second series), hits give low values 0.986 | S. cerevisiae deletion strains, locus YOR083W, strain WHI5, hits give low values 0.974 | S. cerevisiae deletion strains, locus YOR106W, strain vam3, hits give low values 1 | S. cerevisiae deletion strains, locus YOR136W, strain idh2, hits give low values 1.01 | S. cerevisiae deletion strains, locus YOR144C, strain elg1, hits give low values 1.01 | S. cerevisiae deletion strains, locus YOR184W, strain ser1, hits give low values 1.01 | S. cerevisiae deletion strains, locus YOR231W, strain MKK1, hits give low values 0.935 | S. cerevisiae deletion strains, locus YOR265W, strain rbl2, hits give low values 0.999 | S. cerevisiae deletion strains, locus YOR270C, strain vph1, hits give low values 0.92 | S. cerevisiae deletion strains, locus YOR290C, strain snf2, hits give low values 1.03 | S. cerevisiae deletion strains, locus YOR316C, strain cot1, hits give low values 1.01 | S. cerevisiae deletion strains, locus YPL051W, strain arl3, hits give low values 1.01 | S. cerevisiae deletion strains, locus YPL055C, strain LGE1, hits give low values 1 and 1.02 | S. cerevisiae deletion strains, locus YPL078C, strain atp4, hits give low values 1.03 | S. cerevisiae deletion strains, locus YPL106C, strain sse1, hits give low values 1.08 | S. cerevisiae deletion strains, locus YPL240C, strain hsp82, hits give low values 1.02 | S. cerevisiae deletion strains, locus YPL241C, strain CIN2, hits give low values 0.985 | S. cerevisiae deletion strains, locus YPL256C, strain CLN2, hits give low values 0.955 | S. cerevisiae deletion strains, locus YPR119W, strain clb2, hits give low values 1.01 | S. cerevisiae deletion strains, locus YPR141C, strain kar3, hits give low values 1.02 | S. cerevisiae deletion strains, locus YPR163C, strain tif3, hits give low values 1.01 | S. cerevisiae deletion strains, locus YPR167C, strain met16, hits give low values 1.01 | S. cerevisiae deletion strains, strain wtn01, hits give low values 1 | S. cerevisiae strains, strain wild type, hits give low values 1

— PubChem BioAssay AID1159580 (chemical genetic matrix, 2015)
